Source: PubChem BioAssay (National Center for Advancing Translational Sciences (NCATS))
Hits are enriched below; roughly 19% of the tested compounds scored in any of these assays.
DT40 TDP1 no CPT: qHTS for Inhibitors of human tyrosyl-DNA phosphodiesterase 1 (TDP1): qHTS in cells in absence of CPT | DT40 Tdp1-/- hTDP1 cells, no CPT, ATP luminescence, 48 h | Potency, µM (top dose mostly 46.2 µM), without a hit: at the top dose activity change, negative = growth inhibition, most hits filed as inhibitors | 420,000 tested, 15% active; further: potency means the concentration at half of the fitted maximal effect; on the % scale 0 is the no-effect control and ±100 the full control effect; nearly all actives have a fitted effect of over 55% in size
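Growth of hTDP1-complemented DT40 Tdp1-knockout cells is measured by ATP luminescence after at least 48 hr compound exposure at 37 °C, with DMSO substituting for the 20 nM CPT used in the parallel screen.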
TGFb inhibitor: qHTS for Inhibitors of TGF-b; HepG2 CAGA-GFP TGF-b/SMAD3 reporter, GFP fluorescence, 18 h; TGF-beta stimulated, 500 pg/mL final; Potency, µM (highest dose often 46.1 µM), for the others: top-dose activity, negative = inhibition, most hits filed as inhibitors; 410,000 tested, 1.2% active; AID 588855, 2011; further: potency means the concentration at half of the fitted maximal effect; on the % scale 0 is the no-effect control and ±100 the full control effect; nearly all actives have a fitted effect of over 65% in size
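TGF-beta reporter screen: HEPG2 CAGA-GFP, 1% FBS, 500 pg/mL TGF-beta final, 18 h; per-cell GFP summed per well; curves fitted and categorized by class.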
IL1B secr inh: qHTS for Inhibitors of Inflammasome Signaling: IL-1-beta AlphaLISA Primary Screen. THP-1 LPS/ATP IL-1B secretion, AlphaLISA, 16 h; hits give low values. activity change, % at 57.5 µM. 360,000 tested, 4.7% active. AID 743279, 2014; in the data active means activity change below about -50%; inconclusive means mostly about -30% to -49%; further: on the % scale 0 is the no-effect control and ±100 the full control effect
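Secreted IL-1B measured by AlphaLISA bead assay after 16 h compound exposure of THP-1 cells; compounds (final up to 57.5 uM) added 1 h before LPS (250 ng/mL) and ATP (1.25 mM) stimulation; lower signal means less secretion.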
DT40 TDP1 CPT: qHTS for Inhibitors of human tyrosyl-DNA phosphodiesterase 1 (TDP1): qHTS in cells in presence of CPT. Potency, µM (doses to about 46.2 µM), without a hit: at the highest dose activity change, negative = growth inhibition, actives largely listed as inhibitors. chicken DT40 Tdp1-/-;hTDP1 cells + 20 nM CPT, ATP luminescence, 48 h. AID 686979, 2013. 420,000 tested, 12% active; further: potency means the concentration at half of the fitted maximal effect; on the % scale 0 is the no-effect control and ±100 the full control effect; nearly all actives have a fitted effect of over 55% in size
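Cell growth measured by CellTiter-Glo luminescence after a minimum 48 h, 37 C compound exposure with 20 nM CPT in Tdp1-knockout DT40 cells stably expressing hTDP1, seeded 400/well; qHTS titration format.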
HepG2 tox: qHTS for Inhibitors of TGF-b: Cytotox Counterscreen. HepG2 CAGA-GFP viability, ATP luminescence, 18 h. Potency, µM (doses to about 46.1 µM), inactives show at the highest dose activity change, negative = cytotoxicity, usual class: cytotoxic. 410,000 tested, 0.76% active; further: potency means the concentration at half of the fitted maximal effect
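CellTiter-Glo luminescence gave cytotoxicity after 18 hours at 37 degrees C. The cells were HepG2 CAGA-GFP in 1% FBS DMEM, stimulated with 500 pg/mL TGF-beta after compound addition. %Activity was normalised to no-cell wells (complete cell-killing) and DMSO (no toxicity), and curves were fitted and classified.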
S-ASM inh: Inhibitors of Secretory Acid Sphingomyelinase (S-ASM): qHTS | Sphingomyelin phosphodiesterase (Homo sapiens), P17405 | placental ASM, HMU-PC fluorogenic substrate, 60 min | Potency, µM (highest dose often 57.5 µM), inactives show top-dose activity change, negative = inhibition, actives largely listed as inhibitors | 340,000 tested, 0.006% active | AID 504937, 2011; further: potency means the concentration at half of the fitted maximal effect
Target sequence (P17405 47-631 limits assumed): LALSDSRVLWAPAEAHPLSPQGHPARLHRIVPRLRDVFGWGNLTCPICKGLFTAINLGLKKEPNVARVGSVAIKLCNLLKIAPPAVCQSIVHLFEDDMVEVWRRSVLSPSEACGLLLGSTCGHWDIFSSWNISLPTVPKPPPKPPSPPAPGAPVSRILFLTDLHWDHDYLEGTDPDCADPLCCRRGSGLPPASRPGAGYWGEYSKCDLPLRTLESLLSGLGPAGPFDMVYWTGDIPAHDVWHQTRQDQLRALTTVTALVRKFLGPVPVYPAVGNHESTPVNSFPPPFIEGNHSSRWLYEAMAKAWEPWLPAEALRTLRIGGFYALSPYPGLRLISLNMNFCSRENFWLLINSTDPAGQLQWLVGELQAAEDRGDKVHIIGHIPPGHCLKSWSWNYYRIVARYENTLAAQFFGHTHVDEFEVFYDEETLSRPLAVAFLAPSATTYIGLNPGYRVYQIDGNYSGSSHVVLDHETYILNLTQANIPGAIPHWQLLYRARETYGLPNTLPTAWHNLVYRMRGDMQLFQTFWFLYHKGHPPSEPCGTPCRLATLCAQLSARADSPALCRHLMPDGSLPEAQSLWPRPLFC
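Human placenta-derived ASM enzyme was preincubated with compound for 10 minutes at room temperature, then given fluorogenic substrate HMU-PC0 (9 uM final) for 60 minutes at 37 °C; a pH 10 stop preceded fluorescence reading at Ex 386/Em 447 nm.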
An asterisk follows results filed as active; i = inactive; ? = inconclusive; / = no result given; [ ] = remark or other dose. Unless noted, the call rests on the fitted dose curve; in most records, active means well fitted curve in the direction sought with a large enough effect; inconclusive means small, poorly fitted or top-dose-only effect, or another doubt; inactive means no such curve, though single readings can be large; an effect the other way counts as inactive or inconclusive.

SMILES | DT40 TDP1 no CPT | TGFb inhibitor | IL1B secr inh | DT40 TDP1 CPT | HepG2 tox | S-ASM inh
O=[N+]([O-])c1cc(Cl)c2cccnc2c1O | 18µM* | ? | 126 | ? | -26% | -3%
COc1ccc(S(=O)(=O)N2CCOCC2)cc1NC(=O)c1ccncc1 | -1% | 17% | -4 | -2% | 9% | 3%
Cc1cc(SCC(=O)N2CCC(c3noc4ccc(F)cc34)CC2)nc2ccccc12 | ? | -13% | ? | 23µM* | -1% | -3%
O=C(CN(c1cccc(Br)c1)S(=O)(=O)c1ccccc1)N1CCc2ccccc2C1 | 15µM* | -7% | / | 15µM* | -7% | /
CCN(CC)S(=O)(=O)c1ccc(-c2cc(C(=O)OC)sc2C(F)(F)F)cc1 | 18µM* | -10% | -21 | -30% | 8% | 2%
Oc1cccc(/C=C/c2ccc3cccc(O)c3n2)c1 | 16µM* | ? | 4 | 18µM* | -32% | -4%
O=C(/C=C/c1ccc(Cl)cc1Cl)c1ccc[nH]1 | ? | ? | -86* | ? | -91% | -3%
COc1ccc(NC(=O)C[C@H]2C(=O)N(c3ccc(Br)cc3)C[C@@H]2C)cc1 | ? | 0% | -3 | ? | -7% | /
c1ccc2c(c1)CCCN2 | 6% | ? | / | 4% | -3% | /
CC(=O)N1CCc2c(sc3c2c(=O)n(-c2ccccc2)c(=O)n3Cc2cccc(C(F)(F)F)c2)C1 | 18µM* | ? | / | 16µM* | -61% | /
COc1ccc(-c2cc(OC(=O)c3ccccc3Cl)c3c(C)oc(C)c3c(=O)c2)cc1OC | ? | ? | / | 23µM* | -26% | /
CC(C)c1cnc2c(c1SCC(=O)NCc1ccccc1)c(=O)n(C)c(=O)n2C | ? | -10% | / | ? | 1% | /
COc1ccc(-c2csc(NC(=O)CCNC(=O)c3ccco3)n2)cc1OC | 16µM* | 5% | -18 | ? | -22% | 0%
CCC(C)NC(=O)c1c2c(nc3ccccc13)C(=O)N(C1CCCCC1)C2 (stereo not drawn) | -24% | 27% | / | -13% | 3% | /
C/C(=N\NC(=O)c1ccc([N+](=O)[O-])cc1)c1cccc([N+](=O)[O-])c1 | -22% | -1% | -7 | 5% | -1% | -2%
Cc1cc(C)nc(/N=c2/ssnc2Cl)c1 | 9.2µM* | 9% | -101* | 7.3µM* | 0% | -1%
CCn1c(Cl)c(C=O)s/c1=N\S(=O)(=O)c1ccccc1 | 0.37µM* | 3.5µM* | -3 | 0.82µM* | 8.9µM* | 3%
CCOC(=O)N1CCc2c(sc3c2c(=O)n(CCc2ccccc2)c(=O)n3Cc2c(F)cccc2Cl)C1 | 26µM* | -11% | / | ? | -3% | /
O=C(NCCCN1CCN(c2ccccc2)CC1)C1CCCN(c2ncnc3c2nc2n3CCCCC2)C1 (stereo not drawn) | ? | -2% | 10 | 23µM* | 11% | -1%
CCOC(=O)c1sc(NC(=O)Cn2nnc3sc4c(c3c2=O)CCCC4)nc1C | -10% | ? | 29 | -2% | 6% | -7%
CCCCN1C(=O)CC(SC2CC(=O)N(CCCC)C2=O)C1=O (stereo not drawn) | 5.8µM* | 15% | -10 | 16µM* | 0% | 0%
COc1cccc(NC(=O)CN(C)C(=O)c2ccc(COc3ccccc3)cc2)c1 | 16µM* | 0% | 9 | ? | -9% | 0%
O=C(CSc1cn[nH]n1)Nc1ccc(Cl)cc1Cl | -22% | 4% | ? | 6% | 3% | 1%
CC(=O)c1ccc(OCC(=O)Nc2ccccc2C(=O)NC2CC2)cc1 | -15% | -3% | i | -3% | 2% | 5%
CN(C)c1ccc(S(=O)(=O)NCC(=O)OCC(=O)c2ccc[nH]2)cc1[N+](=O)[O-] | 13% | 0% | 10 | 0% | -11% | -4%
SMILES | DT40 TDP1 no CPT | TGFb inhibitor | IL1B secr inh | DT40 TDP1 CPT | HepG2 tox | S-ASM inh
CCn1c(=O)cc(SCC(=O)Nc2ccc(Cl)cc2)c2ccccc21 | -17% | 16% | -4 | 20% | -42% | -18%
O=S(=O)(c1ccc(Cl)cc1)N1CCN(c2nc(-c3ccccc3)nc3ccccc23)CC1 | 10µM* | 11% | / | ? | -3% | /
CCOc1cc(C2c3c(-c4ccccc4O)n[nH]c3C(=O)N2CCc2ccccc2)ccc1O (stereo not drawn) | ? | ? | / | 16µM* | -50% | /
Brc1ccc(CSc2nnc(-c3ccccn3)n2Cc2ccco2)cc1 | 8.2µM* | ? | 0 | 15µM* | -20% | -1%
O=[N+]([O-])c1ccc(/C=C/c2ccc3cccc(O)c3n2)cc1 | 16µM* | -18% | 7 | 21µM* | -38% | -4%
O=C(CCn1c(=O)oc2ccc(Cl)cc21)NCCCN1CCOCC1 | 25% | 18% | 22 | 2% | 12% | 7%
CC(NC(=O)c1ccco1)c1nnc2n1CCN(Cc1ccc(N(C)C)cc1)CC2 (stereo not drawn) | -14% | / | / | -3% | / | /
CCCCN1CC(c2nc3ccccc3n2CCCCOc2ccc(C)c(C)c2)CC1=O (stereo not drawn) | 7.3µM* | 11µM* | / | 10µM* | -103% | /
CC(=O)c1ccc(OC2(C)CCN(Cc3cc4ccccc4[nH]3)C2)cc1 (stereo not drawn) | 8.2µM* | 9% | 17 | 4.1µM* | -23% | /
COc1ccc(CN2C(=O)c3cccc4cccc(c34)C2=O)cc1 | -4% | 13% | 22 | -19% | 12% | 103%
C[C@@H]1COC(=O)[C@H](Cc2ccc(F)cc2)CC/C=C/C[C@@H](CC(=O)N[C@@H](CO)Cc2ccccc2)C(=O)N1 | 26µM* | -3% | 6 | ? | -13% | 1%
O=C(Cc1ccc(S(=O)(=O)N2CCCC2)s1)N1CCN(c2ccccc2)CC1 | -24% | 24% | 21 | 3% | 6% | -2%
COc1ccccc1N1CCN(c2nc3c(S(=O)(=O)c4ccccc4)nnn3c3ccc(Cl)cc23)CC1 | -23% | 12% | / | 6% | -13% | /
